From PubChem BioAssay
Calls of active or inactive are those of the source.

Columns and labels:
Albumin (Bos taurus) = Albumin (Bos taurus) (UniProt P02769); assay: bovine serum albumin binders on microarray, profiling panel, artefact control for SMM control protein annotation, biochemical, small-molecule microarray, Alexa647 label, 635/667 nm fluorescence (AID 1118); settings: BSA-A647 binding, fluorescence 635 nm, higher = more signal;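 note: score merges 667 nm emission intensity and signal-to-noise per printed compound spot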
[1] = small-molecule microarray binders of probe aXIP, primary screen, biochemical, NeuroSMM set, 635/667 nm fluorescence (AID 1119); settings: higher = more signal, called active from +8 up or from −8 down;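 note: probe is the protein aXip251-270 applied at 1 µg/mL to compound-printed slides; binding of probe to printed compounds measured as 667 nm fluorescence plus signal to noise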
[2] = small-molecule binders of probe aNOTCH3, primary screen, biochemical, small-molecule microarray, 635/667 nm fluorescence (AID 1120); settings: higher = more signal;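 note: probe is a biotin-tagged antibody raised against NOTCH3 rather than NOTCH3 protein; score merges spot fluorescence near 667 nm with spot signal to noise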
[3] = small-molecule binders of probe aNOTCH2, primary screen, biochemical, small-molecule microarray, 635/667 nm fluorescence (AID 1121); settings: higher = more signal;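 note: score merges feature fluorescence read at 667 nm with its signal to noise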
[4] = target: Carbonic anhydrase 2 (Homo sapiens) (UniProt P00918); assay: CAII small-molecule binders, profiling panel, biochemical, small-molecule microarray, Alexa647-labelled CAII (AID 1122); settings: CAII-A647 binding fluorescence, higher = more signal
[5] = COS7 lysate on small-molecule microarray, probe aHis, 635 nm (AID 1123); settings: COS7 cell lysate, fluorescence, higher = more signal;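 note: z-score combines 667nm fluorescence intensity with signal-to-noise per printed compound spot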
[6] = compound binding in COS7 lysate, probe aLAP1, primary screen, cell lysate, small-molecule microarray (AID 1124); settings: probe aLAP1, fluorescence, higher = more signal;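 note: lysate comes from COS7 cells expressing LAP1 and is applied at 0.3 µg/mL; score merges spot fluorescence near 667 nm with signal-to-noise over triplicate slides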
Sam68 (KHDRBS1) = assay: Sam68 small-molecule binders, primary screen, biochemical, small-molecule microarray, 635 nm fluorescence (AID 1125); settings: small-molecule microarray binding, higher = more signal;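 note: score merges 667 nm channel intensity with signal to noise over triplicate slides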
[7] = system: Chordin-like protein 2 (CHRDL2); assay: CHRDL2 small-molecule binders, primary screen, biochemical, small-molecule microarray, 635 nm fluorescence (AID 1126); settings: small-molecule microarray binding, fluorescence 635 nm; higher = more signal;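 note: printed compound slides probed with Chrdl2 protein at 4 µg/mL for 1 h at 4 C; score merges 667 nm emission intensity with signal to noise over three replicate slides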
[8] = target: Concanavalin-A (Canavalia ensiformis) (UniProt P02866); assay: ConA small-molecule binders, primary screen, artefact control for SMM control protein annotation, biochemical, small-molecule microarray, Alexa647 label, 635 nm (AID 1127); settings: ConA-A647 binding fluorescence, higher = more signal;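 note: z combines 667 nm emission intensity with signal-to-noise across three replicate slides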
[9] = anti-His antibody binders, primary screen, artefact control for SMM control protein annotation, biochemical, small-molecule microarray, 635 nm fluorescence (AID 1128); settings: anti-His Alexa647 antibody binding, higher = more signal;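 note: score merges feature fluorescence with signal-to-noise for each printed compound spot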
[10] = system: Human papillomavirus type 1a E7 protein (residues 1-88); assay: HPV1a E7 small-molecule binders, primary screen, biochemical, small-molecule microarray, residues 1-88, 635 nm (AID 1129); settings: small-molecule microarray binding, fluorescence 635 nm; higher = more signal
[11] = target: Focal adhesion kinase 1 (Homo sapiens) (UniProt Q05397); assay: small-molecule microarray binders of FAK, primary screen, biochemical, 635/667 nm fluorescence, BSA, DTT (AID 1130); settings: PTK2 binding, 635 nm fluorescence, higher = more signal;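 note: composite of spot emission at 667 nm and signal to noise over triplicate slides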
[12] = system: Fibrinogen (Alexa647-labelled); assay: fibrinogen binders on compound microarrays, profiling panel, artefact control for SMM control-protein annotation, biochemical, small-molecule microarray, 635/667 nm fluorescence (AID 1131); settings: fibrinogen-A647 binding fluorescence, higher = more signal;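 note: z-score merges 667 nm fluorescence with per-spot signal-to-noise over triplicate slides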
[13] = target: Follistatin (Homo sapiens) (UniProt P19883); assay: follistatin binders on small-molecule microarrays, primary screen, biochemical, small-molecule microarray, 635/667 nm fluorescence (AID 1132); settings: FST binding, 635 nm fluorescence, higher = more signal
[14] = target: Fibroblast growth factor 2 (Homo sapiens) (UniProt P09038); assay: FGF2 binders on small-molecule microarrays, primary screen, biochemical, small-molecule microarray, 635/667 nm fluorescence (AID 1133); settings: small-molecule microarray binding, FGF2, fluorescence 635/667; higher = more signal
[15] = mitochondrial membrane potential change in A549 cells, profiling panel, cell-based, JC-1 fluorescence, basal, 24 h, 100 nL (AID 1138); settings: higher = more signal;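 note: A549 lung adenocarcinoma cells under basal conditions with no added stimulus; test concentration not given here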
Lefty1 = Lefty1 binders on small-molecule microarrays, primary screen, biochemical, small-molecule microarray, 635/667 nm fluorescence (AID 1139); settings: small-molecule microarray binding, fluorescence 635/667; higher = more signal
[16] = system: wheat germ agglutinin (Triticum aestivum), Alexa647-labelled; assay: wheat germ agglutinin binders on compound microarrays, profiling panel, artefact control for SMM control-protein annotation, biochemical, small-molecule microarray, 635/667 nm fluorescence (AID 1140); settings: WGA-A647 binding, 635 nm fluorescence, higher = more signal;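 note: score merges 667 nm feature emission with signal to noise over triplicate slides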
[17] = target: Luciferin 4-monooxygenase (Photinus pyralis) (UniProt P08659); assay: firefly luciferase enzyme inhibitors, primary screen, biochemical, luminescence, purified enzyme, 2006 set (AID 1141); settings: SteadyGlo luminescence, 30 min, higher = more signal, called active from +8 up or from −8 down;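 note: cell-free assay with purified firefly luciferase at 100 ng per well in PBS; test concentration not given here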
Luciferin 4-monooxygenase (Photinus pyralis), sequence (P08659 whole entry, looked up): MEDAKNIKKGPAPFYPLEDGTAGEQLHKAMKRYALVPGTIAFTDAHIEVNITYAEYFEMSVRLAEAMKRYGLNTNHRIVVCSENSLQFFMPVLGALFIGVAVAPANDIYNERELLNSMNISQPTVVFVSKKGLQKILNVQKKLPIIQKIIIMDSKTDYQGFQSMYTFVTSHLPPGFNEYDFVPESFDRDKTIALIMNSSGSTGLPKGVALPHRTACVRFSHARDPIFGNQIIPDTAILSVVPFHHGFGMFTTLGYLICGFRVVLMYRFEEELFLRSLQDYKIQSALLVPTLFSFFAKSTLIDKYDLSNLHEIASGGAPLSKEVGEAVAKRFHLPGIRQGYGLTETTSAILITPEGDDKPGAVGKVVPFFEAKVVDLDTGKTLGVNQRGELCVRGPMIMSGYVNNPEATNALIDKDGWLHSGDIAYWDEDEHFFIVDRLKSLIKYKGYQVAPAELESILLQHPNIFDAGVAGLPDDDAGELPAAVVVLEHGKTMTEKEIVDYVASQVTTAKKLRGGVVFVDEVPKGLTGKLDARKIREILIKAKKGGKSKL

Concanavalin-A (Canavalia ensiformis), sequence (P02866 whole entry, looked up): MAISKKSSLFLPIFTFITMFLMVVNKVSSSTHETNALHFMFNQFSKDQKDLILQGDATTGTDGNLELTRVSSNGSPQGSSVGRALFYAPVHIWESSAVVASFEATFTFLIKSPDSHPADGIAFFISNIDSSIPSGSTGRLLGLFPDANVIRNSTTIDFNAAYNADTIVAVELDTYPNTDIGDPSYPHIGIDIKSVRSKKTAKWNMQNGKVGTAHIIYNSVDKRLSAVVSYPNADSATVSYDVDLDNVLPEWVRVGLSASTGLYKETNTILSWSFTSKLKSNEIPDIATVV
Albumin (Bos taurus), sequence (P02769 whole entry, looked up): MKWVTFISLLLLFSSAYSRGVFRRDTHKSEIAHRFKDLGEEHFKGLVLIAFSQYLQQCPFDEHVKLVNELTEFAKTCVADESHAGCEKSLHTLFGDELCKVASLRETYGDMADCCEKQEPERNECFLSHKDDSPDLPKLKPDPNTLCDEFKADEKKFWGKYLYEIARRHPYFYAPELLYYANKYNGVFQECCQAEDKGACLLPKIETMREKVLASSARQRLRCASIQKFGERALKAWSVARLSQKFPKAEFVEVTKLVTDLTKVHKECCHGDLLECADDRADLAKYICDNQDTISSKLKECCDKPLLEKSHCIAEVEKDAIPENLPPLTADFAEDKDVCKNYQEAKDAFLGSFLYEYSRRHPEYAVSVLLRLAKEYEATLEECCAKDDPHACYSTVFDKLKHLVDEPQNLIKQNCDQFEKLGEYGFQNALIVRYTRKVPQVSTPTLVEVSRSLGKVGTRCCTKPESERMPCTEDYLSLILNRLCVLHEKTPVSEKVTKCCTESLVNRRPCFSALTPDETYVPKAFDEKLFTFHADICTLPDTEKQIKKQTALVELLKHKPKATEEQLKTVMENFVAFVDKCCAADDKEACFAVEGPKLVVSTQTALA
Focal adhesion kinase 1 (Homo sapiens), sequence (Q05397 whole entry, looked up): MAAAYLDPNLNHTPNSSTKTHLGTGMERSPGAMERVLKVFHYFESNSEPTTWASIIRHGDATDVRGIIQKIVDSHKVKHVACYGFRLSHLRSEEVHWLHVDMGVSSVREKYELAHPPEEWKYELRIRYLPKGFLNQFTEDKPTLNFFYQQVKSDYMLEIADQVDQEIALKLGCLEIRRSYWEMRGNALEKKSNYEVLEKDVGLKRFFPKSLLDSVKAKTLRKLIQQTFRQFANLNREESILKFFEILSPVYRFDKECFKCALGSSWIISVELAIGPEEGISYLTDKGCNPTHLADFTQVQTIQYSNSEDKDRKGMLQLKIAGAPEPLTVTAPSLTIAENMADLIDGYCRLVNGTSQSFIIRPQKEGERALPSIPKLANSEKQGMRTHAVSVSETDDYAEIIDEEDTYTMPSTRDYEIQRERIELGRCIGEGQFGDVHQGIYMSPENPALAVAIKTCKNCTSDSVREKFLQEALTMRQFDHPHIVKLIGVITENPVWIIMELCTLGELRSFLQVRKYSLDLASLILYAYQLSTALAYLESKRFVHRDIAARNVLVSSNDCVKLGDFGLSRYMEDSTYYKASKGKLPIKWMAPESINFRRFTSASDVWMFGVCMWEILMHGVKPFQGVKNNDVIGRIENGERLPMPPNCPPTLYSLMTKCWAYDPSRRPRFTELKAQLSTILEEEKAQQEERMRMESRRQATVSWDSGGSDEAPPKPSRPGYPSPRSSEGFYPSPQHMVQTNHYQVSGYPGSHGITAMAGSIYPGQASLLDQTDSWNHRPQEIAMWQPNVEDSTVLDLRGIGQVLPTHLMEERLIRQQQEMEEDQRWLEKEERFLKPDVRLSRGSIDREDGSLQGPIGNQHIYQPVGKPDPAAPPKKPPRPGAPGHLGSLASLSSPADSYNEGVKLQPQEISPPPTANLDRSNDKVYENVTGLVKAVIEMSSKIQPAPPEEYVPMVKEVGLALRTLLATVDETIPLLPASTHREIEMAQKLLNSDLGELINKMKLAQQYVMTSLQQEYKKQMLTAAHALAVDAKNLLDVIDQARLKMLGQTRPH
Follistatin (Homo sapiens), sequence (P19883 whole entry, looked up): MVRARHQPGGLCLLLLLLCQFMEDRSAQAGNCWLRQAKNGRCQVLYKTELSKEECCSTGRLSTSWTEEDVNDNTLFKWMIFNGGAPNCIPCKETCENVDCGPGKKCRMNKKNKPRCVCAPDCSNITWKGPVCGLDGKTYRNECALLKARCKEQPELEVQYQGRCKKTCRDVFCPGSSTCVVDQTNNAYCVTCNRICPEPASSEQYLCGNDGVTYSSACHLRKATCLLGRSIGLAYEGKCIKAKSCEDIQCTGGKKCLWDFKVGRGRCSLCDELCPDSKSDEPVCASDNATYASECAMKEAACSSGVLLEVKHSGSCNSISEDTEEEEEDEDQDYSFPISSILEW
Fibroblast growth factor 2 (Homo sapiens), sequence (P09038 whole entry, looked up): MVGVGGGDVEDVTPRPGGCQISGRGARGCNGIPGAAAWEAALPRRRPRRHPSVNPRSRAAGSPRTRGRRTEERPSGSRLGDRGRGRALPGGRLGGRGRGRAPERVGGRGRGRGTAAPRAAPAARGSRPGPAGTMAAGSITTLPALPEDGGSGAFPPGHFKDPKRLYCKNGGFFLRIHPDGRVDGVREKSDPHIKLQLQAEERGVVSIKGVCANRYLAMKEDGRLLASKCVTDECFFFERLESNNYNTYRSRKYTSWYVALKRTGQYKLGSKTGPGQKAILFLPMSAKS

SMILES | composite z-score (Albumin (Bos taurus)) | composite Z-score [1] | composite z-score [2] | composite z-score [3] | composite z-score [4] | composite z-score [5] | composite z-score [6] | composite z-score (Sam68 (KHDRBS1)) | composite z-score [7] | composite z-score [8] | composite z-score [9] | composite z-score [10] | composite z-score [11] | composite z-score [12] | composite z-score [13] | composite z-score [14] | z-score [15] | composite z-score (Lefty1) | composite z-score [16] | z-score [17]
CC(C)CON=C1[C@H]2CCn3c(=O)n(-c4ccccc4)c(=O)n3[C@H]2[C@H](O)[C@@H]2O[C@H]12 | 0.348 | 0.131 (inactive) | -0.0193 | 0.0145 | -0.0152 | -0.497 | -0.544 | -0.589 | 0.762 | 0.0834 | 0.0684 | 0.118 | 0.164 | 0.571 | 0.504 | 1.03 | -0.0655 | 0.475 | 0.201 | -0.408 (inactive)
COC(=O)[C@H](C)NC(=O)[C@@H](C)CO | 0.802 | 0.292 (inactive) | -0.105 | -0.103 | 0.516 | 1.15 | 0.531 | 1.03 | 0.0899 | 0.907 | 0.548 | 1.2 | 0.48 | 0.941 | 0.252 | 0.108 | -1.08 | 0.602 | 1 | 0.877 (inactive)
COC(=O)CC=C[C@@H](C)[C@@H](C=NO[C@H](C)c1cn([C@@H]2COC[C@H]2O)nn1)OC | 0.162 | -0.311 (inactive) | -0.0377 | -0.122 | -0.111 | 0.214 | -0.115 | 0.747 | 0.666 | 0.266 | 1.19 | 0.695 | -0.0208 | -0.0974 | 0.341 | 0.796 | 0.014 | 0.645 | -0.116 | -0.287 (inactive)
CCOC(=O)NN=C1C[C@@H](O)[C@@H](O)[C@@H]2[C@@H]3C(=O)N(CC)C(=O)[C@@H]3CC[C@@H]12 | 0.338 | 0.112 (inactive) | -0.0864 | -0.125 | 0.735 | 0.472 | -0.0313 | 0.976 | 0.0151 | 0.481 | 0.249 | 0.707 | 0.25 | 0.356 | 0.314 | -0.0549 | 0.0102 | 0.476 | -0.203 | 0.439 (inactive)
CCOC(=O)[C@H](Cc1ccccc1)NC(=O)CCC1CC(OC(=O)NCCc2ccc(F)cc2)CC2(CCCC(COC(=O)NCC(c3ccccc3)c3ccccc3)O2)O1 (stereo not given in full) | 0.641 | 0.066 (inactive) | -0.0893 | -0.037 | 0.16 | 1.04 | 0.0435 | 1.32 | 0.227 | 0.992 | 0.999 | 0.517 | 0.111 | 0.7 | 0.831 | 0.563 | 0.597 | 0.68 | 0.554 | 0.715 (inactive)
Cc1ccc(S(=O)(=O)N[C@@H]2COC(=O)[C@H](C)COC(=O)CC=C[C@H]2C)cc1 | -0.601 | -0.186 (inactive) | -0.224 | -0.0817 | -0.271 | -0.32 | -0.7 | 0.0715 | 1.23 | -0.0405 | -0.419 | -0.0268 | -0.232 | -0.305 | 1.35 | 0.98 | 0.26 | 1.38 | -0.277 | -0.181 (inactive)
C#C[C@@H](CC)O[Si](C#Cc1ccc(Oc2ccccc2)cc1)(C(C)C)C(C)C | -0.109 | 0.317 (inactive) | 0.122 | -0.11 | 0.535 | 0.476 | 0.339 | 1.3 | 0.234 | 0.218 | 0.491 | 0.649 | -0.0378 | 0.15 | 0.395 | 0.307 | -1.81 | 0.63 | 0.299 | 0.0007 (inactive)
O=C1CCCC=C1C(O)CCOCc1ccccc1 (stereo not given) | -0.492 | -0.32 (inactive) | -0.0072 | -0.108 | -0.0262 | -0.202 | -0.195 | -0.887 | 0.309 | -0.299 | -0.467 | -0.406 | -0.0626 | -1 | 0.112 | 0.102 | -0.758 | 0.484 | -0.123 | -0.0361 (inactive)
COCCCNC(=O)[C@@]1(CCS(=O)(=O)c2ccccc2)N=C(c2ccc(OCCCO)cc2)O[C@H]1c1ccccc1 | 0.533 | 0.164 (inactive) | 0.303 | 0.529 | 0.577 | 3 | 1.01 | 1.31 | -0.0021 | 0.261 | 2.98 | 1.25 | 0.746 | 0.878 | 0.695 | 0.426 | 2.39 | -0.854 | 0.716 | -1.79 (inactive)
CN(C)CCCNC(=O)[C@@H]1c2ccccc2C(=O)N(Cc2cc(F)cc(C(F)(F)F)c2)[C@H]1c1ccc(CO)cc1 | 0.277 | 0.451 (inactive) | -0.0976 | -0.114 | 0.783 | 0.969 | 0.578 | 0.946 | 1.08 | 0.21 | 0.77 | 1.07 | -0.0288 | 0.216 | 1.28 | 0.309 | -0.00183 | -0.271 | 0.039 | 0.0764 (inactive)
COCCOC(=O)N1C(=O)[C@@]2(c3cc(C#Cc4ccc(OC)cc4)ccc31)[C@H](C(=O)N1CCN(c3ncccn3)CC1)[C@H]1C(=O)O[C@H](c3ccccc3)[C@H](c3ccccc3)N1[C@@H]2c1ccc(OCCO)cc1 | -0.447 | 0.549 (inactive) | 0.311 | 0.0966 | 0.31 | 1.1 | 0.634 | 0.556 | 0.792 | 1.08 | 0.233 | 0.202 | 0.253 | 0.274 | 1.26 | 1.06 | -1.15 | 0.786 | 0.769 | -0.411 (inactive)
CC(=O)OC[C@H]1O[C@H](CCON=C[C@@H](C)[C@H](OCc2ccccc2)C(C)C)C=C[C@@H]1OC(C)=O | 0.0841 | -0.313 (inactive) | 0.214 | -0.0716 | -0.249 | -0.039 | 0.148 | 0.997 | 0.755 | 0.0066 | -0.508 | 0.193 | -0.101 | 0.797 | 0.319 | 0.274 | -0.808 | 0.325 | 0.156 | 1.26 (inactive)
COC(=O)C1=CCC(c2cccc(Cl)c2)O1 (stereo not given) | 0.431 | 0.0018 (inactive) | -0.112 | -0.0907 | 0.483 | -0.21 | -0.201 | 0.137 | -0.667 | 0.247 | 0.192 | 0.24 | -0.126 | 0.346 | -0.399 | -0.473 | -0.816 | -0.319 | -0.455 | 1.74 (inactive)
CCc1cc2c(nc1CC)CCN(CCC(C)=NOC[C@@H](O)[C@H]1O[C@@H]3OC(C)(C)O[C@@H]3[C@H]1O)C2 | 0.424 | 0.386 (inactive) | -0.0111 | -0.0891 | 0.213 | 0.421 | -0.0959 | 0.398 | 0.382 | 0.971 | 0.29 | -0.0321 | -0.113 | 0.572 | 0.187 | 0.106 | 0.489 | 0.446 | 0.878 | -0.0353 (inactive)
CN1C(=O)C2C=CC(C(O)c3ccc(Br)cc3)N(N(c3ccccc3)c3ccccc3)C2C1=O (stereo not given) | 0.296 | 0.49 (inactive) | -0.0003 | -0.0976 | 0.106 | 1.04 | -0.068 | 0.676 | -0.815 | 0.951 | 0.373 | 0.77 | 0.704 | 0.312 | 0.502 | -0.538 | 1.34 | -0.409 | 0.585 | -0.495 (inactive)
